In the library only some 0.93% were active in any assay of this set; here they are far more common.
TAR Tat displ = HIV-1 TAR-Tat binding disruption; 0.6% of 100,000 active; HIV-1 TAR RNA, Tat peptide displacement FRET; active compounds read high; z-score (test concentration not listed); active = z-score of 3 or more in at least 2 runs
CDC25B-CDK2 inh = human CDC25B-CDK2/CyclinA binding inhibition; HTRF CDC25B-CDK2/CyclinA binding, anti-His/anti-Flag; active compounds read high; z-score (no concentration beside the values); 0.72% of 94,000 active; in the data active = z-score above about 3.2
Active calls of the source: *; nt = no result given; ! = not confirmed by another sample.

SMILES | TAR Tat displ | CDC25B-CDK2 inh
COc1cc(OC)c(Nc2ncnc3sc(C(=O)O)c(C)c23)cc1Cl | 4.2* | nt
O=C(CSc1nnc2c3c4c(sc3ncn12)CCCC4)Nc1cccc(F)c1 | -0.28 | -4.1
Fc1ccc(-c2cn3ccccc3n2)cc1 | 1.2 | 1.2
CCOC(=O)C1CCCN(c2c(NC3CCC(C)CC3)c(=O)c2=O)C1 (stereo unspecified) | nt | 0.11
COc1ccc(N(C(=O)c2ccco2)S(=O)(=O)c2ccc3c(c2)n(C)c(=O)n3C)cc1 | -0.12 | -1.3
O=C(Nc1cccc2nsnc12)c1cccc(-n2cnnc2)n1 | 14* | nt
O=C(NCc1ccccn1)C1CCC(CNc2nc(=S)[nH]c3ccccc23)CC1 (stereo unspecified) | nt | 0.46
CCCc1cc(C(N)=S)ccn1 | 22* | nt
CCCOc1ccc(C2C3=C(CC(C)(C)CC3=O)NC3=C2C(=O)CC(C)(C)C3)cc1 | 0.94 | 16*
OC[C@H]1O[C@@H](Sc2ccccc2)[C@H](O)[C@@H](O)[C@H]1O | nt | -0.9
FC(F)(F)C(=C(NC(=S)N1CCCCCC1)C(F)(F)C(F)(F)F)C(F)(F)F | nt | 5.7*
Nc1ccc(-c2nc3ccc(N)cc3s2)cc1 | 1.8 | -3.9
COC(=O)NC1c2ccccc2Oc2ccccc21 | 0.32 | -0.47
CCOc1ccc(C(=O)Nc2ccc3c(c2)C(=O)c2ccccc2C3=O)cc1 | nt | 0.8
CSc1cccc(NC(=O)CS(=O)(=O)c2ccc3c(c2)S(=O)(=O)N=CN3)c1 | 1.7 | nt
COc1ccc2cc(NC(=O)Nc3ccc(OC)c4cccnc34)n(C)c2c1 | 0.07 | 14*
CC1Cc2ccccc2N1S(=O)(=O)c1ccc2c(c1)C(C)(C)C(=O)N2C (stereo unspecified) | 0.17 | nt
CC(C)CC(NS(=O)(=O)c1ccc2c(c1)oc(=O)n2C)C(=O)Nc1ccc2c(c1)OCCO2 (stereo unspecified) | 0.91 | 0.23
O=S1(=O)CCC(S(=O)(=O)Nc2c(F)c(F)c(F)c(F)c2F)C1 (stereo unspecified) | nt | -1.2
Cc1cc(Nc2ccc3c(c2)OCO3)n2nc(-c3ccco3)nc2n1 | 18* | nt
CC(C)COC(=O)c1ccc(N2CC(O)=C(c3nc4ccccc4n3C)C2=N)cc1 | -1.7 | -1
C=CCOc1ccc(C2C3=C(CC(C)(C)CC3=O)NC3=C2C(=O)CC(C)(C)C3)cc1 | -0.05 | -0.83
Cc1noc(C)c1S(=O)(=O)NCCc1sc2nc(-c3ccc(F)cc3)nn2c1C | 1.1 | nt
Cc1nn(CC(=O)NCCC(C)C)c(=O)c2cccn12 | 1.9 | -1.5
Oc1cc(O)c2c(c1)O[C@H](c1ccc(O)c(O)c1)[C@@H](O)C2 | 11 | -0.87
SMILES | TAR Tat displ | CDC25B-CDK2 inh
COCCn1c(N2CCNCC2)nc2c1c(=O)n(C)c(=O)n2C | 0.59 | -1.2
CN1C(C(=O)c2ccccc2)=C(OC(=O)c2ccc(Cl)cc2)c2ccccc2S1(=O)=O | nt | 0.82
CCC(C(=O)Nc1cccc(F)c1)n1nc(C)c2sc3ccccc3c2c1=O (stereo unspecified) | 2.6 | -1.5
COc1cc(C)c2c(c1C=O)Oc1c(c(C)c(O)c3c1C(O)OC3=O)OC2=O (stereo unspecified) | 0.93 | nt
CCOc1ccc(N2CSC3=C(C#N)C(c4ccco4)CC(=O)N3C2)cc1 (stereo unspecified) | -1.8 | 5.1*
OCCNC(=S)Nc1ccc2nc3c4ccccc4c4ccccc4c3nc2c1 | nt | 21*
CC(=O)Nc1c2n(c3ccc(F)cc13)CC(C)(C(=O)NC1CCCCC1)N(CCC(C)C)C2=O (stereo unspecified) | 1.5 | nt
COC(=O)c1c(C)n(S(C)(=O)=O)c2cc(C)c(NS(C)(=O)=O)cc12 | 0.7 | -1.5
CSc1nc(NCCc2ccccc2)c(C#N)c(-c2ccccc2)n1 | 0.43 | -2.5
CC1CCCCC1NC(=O)C1c2cccn2CC(=O)N1Cc1cccs1 (stereo unspecified) | 1.9 | -1.4
COc1ccc(N2CSC3=C(C#N)C(c4c(OC)ccc5ccccc45)CC(=O)N3C2)cc1 (stereo unspecified) | -2 | 6.4*
O=c1ccc2ccc(O)cc2o1 | 0.33 | nt
COc1ccc2c(c1)Cc1sc(NC(=O)c3ccc(OC)c(Br)c3)nc1-2 | 0.6 | 19*
COc1ccc(Oc2ccc([N+](=O)[O-])cc2-c2nc(-c3ccccn3)no2)cc1 | nt | -1.5
O=C(CSc1ccsc1[N+](=O)[O-])NC1CCCC1 | -0.7 | -0.96
COc1ccc2nc(NC(=O)CSc3ccccn3)sc2c1 | nt | 0.48
CCC1CCCCN1CCCNC(=O)C1CCCN(S(=O)(=O)N2CCCCC2)C1 (stereo unspecified) | 4.5* | nt
Cc1ccc(-c2n[nH]c(=O)c3c2CCCC3)cc1S(=O)(=O)Nc1ccc(F)cc1F | 1.2 | 0.28
COc1c(Cl)c(C)c2c(c1Cl)OC(=O)c1c(C)c(Cl)c(O)c(Cl)c1O2 | 30* | nt
CN1CCN(c2cc(Nc3ccc(N(C)C)cc3)c3c4c(onc24)-c2ccccc2C3=O)CC1 | -1.2 | -0.4
COc1ccc(-c2nc(C(N)=O)c3[nH]c(=O)n(-c4ccccc4OC)c3n2)cc1OC | 4.9 | nt
CN(CCO)CCNc1cc(N2CCOCC2)c2noc3c2c1C(=O)c1ccccc1-3 | -5.5 | -1.6
O=C(Nc1ccc2nc3c4ccccc4c4ccccc4c3nc2c1)N(CCO)c1ccccc1 | nt | -2
Cc1cc(C)n(-c2nc3c(c(=O)n2CC(=O)NC(C)(C)C)CCCC3)n1 | 1.3 | nt
Cc1ccc(CS(=O)(=O)c2ncc(Cl)c(C(=O)Oc3ccc(C)cc3)n2)cc1 | -0.27 | -1.3
SMILES | TAR Tat displ | CDC25B-CDK2 inh
COc1cc(NC(=O)N2CCN(c3cc(N(C)C)nc(C)n3)CC2)cc(OC)c1 | 0.4 | -1.6
CC1Cc2cc(S(=O)(=O)N3CCN(C4CCCCC4)CC3)ccc2N1C(=O)C1CC1 (stereo unspecified) | -0.62 | nt
Cc1ccc(CSc2nc(-c3ccco3)nc3cc(=O)[nH]n23)cc1 | -0.39 | nt
Nc1ccc(-c2nc3cc4sc(-c5ccc(N)cc5)nc4cc3s2)cc1 | 35* | 4.5*
Cc1nc(N)sc1-c1csc(Nc2ccccn2)n1 | nt | 18*
Cc1ccc(-c2cc3c4c(C)n(C)c(C)c4c(C)nn3c2)o1 | 36* | 16*
CCc1onc(C)c1C1CCCN1Cc1ccc(OC)c(Br)c1 (stereo unspecified) | 1.6 | nt
C/C(=C\c1ccccc1)c1nnc2[nH]c(=O)n(C)c(=O)c2n1 | 19* | -0.65
CN1CSC2=C(C#N)C(c3ccccc3)CC(=O)N2C1 (stereo unspecified) | 0.4 | 4.1
CCOc1cc(CNc2ccc3[nH]c(=O)[nH]c3c2)cc(Cl)c1OCC | -2.6 | 7.7*
COc1ccc(Br)cc1C1CC(=O)N2CN(c3ccc(F)cc3)CSC2=C1C#N (stereo unspecified) | -4 | 4.4*
O=C(O)CCCNc1cc(N2CCC(=O)CC2)c2noc3c2c1C(=O)c1ccccc1-3 | 27* | 14*
Cn1c(=O)c(=O)n(C)c2cc(S(=O)(=O)CCC(=O)N3CCc4ccccc4C3)ccc21 | 4.1* | -1.6
c1coc(C2Oc3ccccc3C3CC(c4cccs4)=NN32)c1 (stereo unspecified) | nt | -1.5
Cc1cc(O)c(C=O)c2c1C(=O)Oc1c(C)c(O)c3c(c1O2)C(O)OC3=O (stereo unspecified) | 4* | nt
Cc1ccc2c(c1)cc1c(=O)n(Cc3cccc(F)c3)nc(C)n12 | 2 | 0.17
CCc1ccc(C(=O)c2cnc3cc4c(cc3c2N2CCCC2)OCO4)cc1 | -0.89 | -0.75
Cc1ccc2c(c1)S/C(=C\c1sc3ccccc3[n+]1C)N2CCO | 7.9* | 2.4
O=[N+]([O-])c1cccnc1NCCCn1ccnc1 | nt | -1.9
Cc1c(CO)cnn1-c1ccc(F)cc1 | nt | -1.5
Oc1ccc([C@H]2Oc3cc(O)cc(O)c3C[C@H]2O)cc1 | -0.59 | nt
O=C(c1ccco1)N1CCN(c2nc(-c3ccc(Cl)cc3)no2)CC1 | -0.16 | nt
COc1cc(CN2CCN(C3CCCC(C)C3)CC2)cc(OC)c1OC (stereo unspecified) | nt | -0.3
C[Si](C)(C)OC(=O)/C=C\C(=O)O[Si](C)(C)C | nt | 6.1*
